IL-1B inflam inh: qHTS for Inhibitors of Inflammasome Signaling: IL-1-beta AlphaLISA Primary Screen; THP-1 LPS/ATP IL-1B secretion, AlphaLISA, 16 h; hits give low values; activity change, % at 57.5 µM; actives 4.7% (n = 360,000); AID 743279, 2014; in the data active = activity change below about -50%; inconclusive = mostly about -30% to -49%
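THP-1 cells pretreated 1 hr with compounds (up to 57.5 uM final), then stimulated with LPS (250 ng/mL final) plus ATP (1.25 mM final); secreted IL-1B measured by AlphaLISA after 16 hr, decreased signal indicating inhibition.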
TDP1 cell CPT: qHTS for Inhibitors of human tyrosyl-DNA phosphodiesterase 1 (TDP1): qHTS in cells in presence of CPT; actives 12% (n = 420,000); chicken DT40 Tdp1-/-;hTDP1 cells + 20 nM CPT, ATP luminescence, 48 h; Potency, µM (highest dose often 46.2 µM), for inactives: at the top dose activity change, negative = growth inhibition, most hits filed as inhibitors; AID 686979, 2013; also: potency is read from the fitted curve at half-maximal effect; nearly all actives have a fitted effect of over 55% in size
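Cell growth measured by CellTiter-Glo luminescence after a minimum 48 h, 37 C compound exposure with 20 nM CPT in Tdp1-knockout DT40 cells stably expressing hTDP1, seeded 400/well; qHTS titration format.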
HT1080 IDH1KD tx: qHTS for induction of synthetic lethality in tumor cells producing 2HG: qHTS for the HT-1080-IDH1KD cell line. HT-1080 IDH1 knockdown viability, ATP luminescence, 48 h. Potency, µM (series often up to 46.1 µM), for inactives: top-dose activity, negative = toxicity, actives largely listed as cytotoxic. actives 2% (n = 360,000);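 also: potency is read from the fitted curve at half-maximal effect; 0% = DMSO wells and -100% = cell-free medium wells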
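Assay cells: HT-1080 with IDH1 knockdown, 750 per well, RPMI/5% FBS. Exposure: 48 h at 37 °C following 2 h pre-incubation. Read: CellTiter-Glo luminescence; fitted concentration-response, curve class assigned.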
DT40 TDP1 no CPT: qHTS for Inhibitors of human tyrosyl-DNA phosphodiesterase 1 (TDP1): qHTS in cells in absence of CPT. Potency, µM (series often up to 46.2 µM), for inactives: at the top dose activity change, negative = growth inhibition, usual class: inhibitors. DT40 Tdp1-/- hTDP1 cells, no CPT, ATP luminescence, 48 h. actives 15% (n = 420,000); also: potency is read from the fitted curve at half-maximal effect; nearly all actives have a fitted effect of over 55% in size
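Stably hTDP1-transfected Tdp1-null chicken DT40 cells were treated with library compounds minus camptothecin and grown for at least 48 hr at 37 °C, after which cellular ATP was quantified by luminescence.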
HT1080-NT tox: qHTS for induction of synthetic lethality in tumor cells producing 2HG: qHTS for the HT-1080-NT fibrosarcoma cell line | actives 1.6% (n = 360,000) | Potency, µM (top dose mostly 46.1 µM), for inactives: at the top dose activity, negative = less viability, hits mostly cytotoxic | AID 686970, 2013 | HT-1080-NT fibrosarcoma viability, CellTiter-Glo ATP luminescence, 48 h;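 also: NT is the 2HG producing partner of a matched IDH1 knockdown line; potency is read from the fitted curve at half-maximal effect; 0% = DMSO-treated cells and -100% = media-only wells without cells; nearly all actives have a fitted effect of over 55% in size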
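Fibrosarcoma NT cells, 750 per well in 5% FBS RPMI, were exposed to compound for 48 hours. Viability: CellTiter-Glo luminescence.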
Numbers without * were called inactive; u = inconclusive; x = no result shown; [ ] = remark or other dose. The list is not random: actives were taken first. Their share in the collection is about 19%. Unless noted, calls follow the shape of the dose curve; as a rule, active = well fitted curve in the direction sought with a large enough effect; inconclusive = small, poorly fitted or top-dose-only effect, or another doubt; inactive = no such curve, though single readings can be large; an effect the other way counts as inactive or inconclusive. Unless noted, % is scaled to controls: 0 for no effect and ±100 for the full control effect.

SMILES	IL-1B inflam inh	TDP1 cell CPT	HT1080 IDH1KD tx	DT40 TDP1 no CPT	HT1080-NT tox
CCOC(=O)N1CCN(Cc2nc3ccc([N+](=O)[O-])cc3c(=O)n2-c2ccccc2F)CC1	31	u	-18%	23µM*	u
CNc1nc(-c2ccoc2)nc2ccccc12	x	1%	x	0%	x
Cc1ccc(S(=O)(=O)N(C)C[C@@H]2OCc3cn(nn3)CCCC(=O)N([C@H](C)CO)C[C@H]2C)cc1	6	-25%	15%	0%	20%
COc1cc(/C=C2\N=C(C)OC2=O)cc(OC)c1OC	0	u	11%	u	11%
CCOC(=O)c1cc2c(C)n(-c3ccc(OCC)cc3)c(C)c2cc(C(=O)OCC)c1=O	6	u	9%	16µM*	17%
CCn1c(SCC(=O)Nc2ccc(C(C)=O)cc2)nc2nc3c(cc2c1=O)COC(C)(C)C3	-21	0%	-2%	-1%	-2%
COc1ccc(NC(=O)C(CC(C)C)NC(=O)C2CCC(C)CC2)c(OC)c1 (stereo unspecified)	u	15µM*	-2%	u	-7%
Cn1cccc1CNC(=S)Nc1cc(F)cc(F)c1	15	17%	11%	-1%	9%
COc1ccccc1CCC(=O)Nc1nccs1	-6	-17%	15%	u	18%
Cc1ccc(N(CC(=O)NCCSc2nc3ccccc3s2)S(=O)(=O)c2ccccc2)c(C)c1	-9	u	-20%	26µM*	-7%
COc1cc2c(cc1OC)C1Cc3ccc(OC)c(OC)c3CN1CC2 (stereo unspecified)	-1	u	3%	7.3µM*	-3%
CC(NC(=S)Nc1ccc([N+](=O)[O-])cc1)c1ccncc1 (stereo unspecified)	-24	u	-30%	u	-28%
COc1ccc(CCNC(=O)CCc2cn(Cc3ccc(C)cc3)c3ccccc23)cc1OC	x	13µM*	x	15µM*	x
COc1ccc(S(=O)(=O)NC(CC(=O)NCCc2ccc(OC)c(OC)c2)C(C)C)cc1 (stereo unspecified)	0	-3%	9%	-3%	11%
COC(=O)c1ccc2nc(C3CCCCC3)c(Cc3ccccc3C(F)(F)F)n2c1	-17	u	u	u	u
COc1cccc(-c2ccc(O)c(CNCc3cccc(OC)c3OC)c2)n1	x	-5%[9.04 µM]	x	u	x
Cc1cccc2nc(-c3ccco3)c(Nc3ccccc3)n12	22	u	5%	u	10%
Cc1cccc(NC(=O)c2ccc(N(C)C3CCCCC3)c([N+](=O)[O-])c2)n1	u	21µM*	u	16µM*	-23%
CCOC(=O)/C(C#N)=C/c1c(Oc2cccc(C)c2)nc2c(C)cccn2c1=O	11	u	9%	-17%	7%
COc1ccc(S(=O)(=O)Nc2ccccc2OC)cc1C	-1	-6%	8%	-25%	4%
Cc1[nH]n(-c2ccccc2)c(=O)c1C(=O)Nc1ccccc1	14	8.2µM*	10%	16µM*	15%
CCc1ccccc1N(C)S(=O)(=O)c1cc(-c2cc(C)no2)ccc1OC	22	13µM*	u	u	u
COc1ccc(C(=O)NCCc2sc(-c3ccc(F)cc3)nc2C)cc1OC	x	u	x	15µM*	x
CC(C)OC(=O)/C=C1\C[C@@H](c2ccccc2C(F)(F)F)O[C@@H](c2ccccc2C(F)(F)F)O1	29	u	9%	21µM*	18%
COc1ccc(C)cc1NC(=O)c1sc2ncnc(N3CCN(c4ccccn4)CC3)c2c1C	-6	16µM*	13%	18µM*	7%
Cc1cnc(CNC(=O)c2csc([C@H]3C[C@H](O)[C@@H](CO)O3)n2)cn1	14	7%	10%	-1%	10%
CC(=O)c1sc(NC(=O)c2cc(-c3ccccc3)nn2-c2ccccc2)nc1C	-61*	8.2µM*	12%	6.5µM*	22%
